Reference: PubChem BioAssay (NCATS)
Results filed as inconclusive are left out. Unmarked numbers belong to inactive results. Activity calls are given as the source filed them. Unless noted, the call rests on the fitted dose curve; in most records, active means well fitted curve in the direction sought with a large enough effect; inconclusive means small, poorly fitted or top-dose-only effect, or another doubt; inactive means no such curve, though single readings can be large; an effect the other way counts as inactive or inconclusive.

Target: Cytochrome P450 2C9 (Homo sapiens) (UniProt P11712)
Test: Cytochrome P450 family 2 subfamily C member 9 (CYP2C9) small molecule antagonists: luciferase biochemical (cell-free) qHTS assay (AID 1645842; active means well fitted curve in the direction sought with a large enough effect in the repeat runs; an effect the other way counts as inactive or inconclusive; further: nearly all actives have a fitted effect of over 55% in size; further: potency means the concentration at half of the fitted maximal effect)
Conditions: P450-Glo CYP2C9 enzyme assay, luciferin luminescence; series mostly up to 57.4 µM; activity change, negative = inhibition: at the top concentration
Method in brief: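 Luminescence, after 20 min with luciferin detection reagent, reflected CYP2C9 turnover during a 1 h NADPH-driven reaction at 37C. Enzyme-substrate mix contained 0.4% bovine serum albumin and was preincubated with compound 10 min at room temperature.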
On the % scale 0 is the no-effect control and ±100 the full control effect.

Cytochrome P450 2C9 (Homo sapiens), sequence (P11712 whole entry, looked up): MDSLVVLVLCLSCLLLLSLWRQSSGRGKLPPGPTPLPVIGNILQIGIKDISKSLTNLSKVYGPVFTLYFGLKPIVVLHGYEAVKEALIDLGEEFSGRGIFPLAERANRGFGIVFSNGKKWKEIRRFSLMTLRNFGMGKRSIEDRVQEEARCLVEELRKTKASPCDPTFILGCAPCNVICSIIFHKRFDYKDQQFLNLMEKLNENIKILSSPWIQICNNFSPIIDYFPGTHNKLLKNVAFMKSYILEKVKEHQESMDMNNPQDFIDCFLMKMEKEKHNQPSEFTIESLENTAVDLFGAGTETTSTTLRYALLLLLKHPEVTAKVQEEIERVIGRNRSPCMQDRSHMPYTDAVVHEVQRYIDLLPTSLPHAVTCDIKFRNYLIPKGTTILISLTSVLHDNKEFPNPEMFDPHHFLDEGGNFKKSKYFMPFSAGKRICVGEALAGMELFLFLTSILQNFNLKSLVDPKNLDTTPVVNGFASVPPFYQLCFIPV

SMILES | activity change, negative = inhibition [%] | Potency
CCCCOc1nc(N)c2c(n1)N(Cc1cccc(CN3CCCC3)c1)CC(=O)N2 | -29.4 | –
Nc1ncnc2c1C(=O)N(c1ccc(C3CCC(CC(=O)O)CC3)cc1)CCO2 (stereo not given) | -12.4 | –
O=C(/C=C/C=C/c1ccc2c(c1)OCO2)N1CCCCC1 | – | 10.7 µM (active)
Cc1ccccc1-n1nc(-c2c(-c3ccc(F)cc3)nn3c2NC[C@@H](CO)C3)ccc1=O | – | 6.74 µM (active)
CCC(CC)CC1(C(=O)Nc2ccccc2SC(=O)C(C)C)CCCCC1 | – | 1.9 µM (active)
N#Cc1cccc(-c2c[nH]c3ncnc(N4CCOCC4)c23)c1 | – | 2.39 µM (active)
CNc1nc(C)nc(N[C@H]2CCC[C@@H](C(=O)NCc3ccc(C#N)cc3C(F)(F)F)C2)n1 | 18.8 | –
O=C(O)CC1CCC(c2ccc(-c3ccc(Nc4ccc(C(F)(F)F)nc4)cn3)cc2)CC1 (stereo not given) | 8.58 | –

Test system: not listed separately
Test: Primary qHTS for inhibitors of nuclear receptor binding SET domain protein 2 (NSD2) in an isogenic RCH-ACV NSD2 p.E1099K mutant (9B) (AID 1645876); further: nearly all actives have a fitted effect of over 70% in size
Conditions: RCH-ACV (leukaemia line) NSD2 E1099K (9B) viability, CellTiter-Glo, 72 h; series mostly up to 44.9 µM; activity change, negative = viability loss: at the top concentration

SMILES | activity change, negative = viability loss | Potency | outcome
C/C(=C\CC/C(C)=C/CC[C@]1(C)CCc2cc(O)cc(C)c2O1)CC/C=C(\C)C(=O)O | -29.1% [at 17.3 µM] | – | –
COc1ccc2[nH]c(S(=O)Cc3ncc(C)c(OC)c3C)nc2c1 (stereo not given) | -26.2% | – | –
CCCCOc1nc(N)c2c(n1)N(Cc1cccc(CN3CCCC3)c1)CC(=O)N2 | 2.23% | – | –
Nc1ncnc2c1C(=O)N(c1ccc(C3CCC(CC(=O)O)CC3)cc1)CCO2 (stereo not given) | – | inactive | –
CC(=O)O[C@H]1C[C@@]2(C)[C@@H](CC[C@H]3[C@@]4(C)C=CC(=O)[C@@H](C)[C@@H]4[C@H](OC(C)=O)C(=O)[C@@]32C)/C1=C(\CCC=C(C)C)C(=O)O | – | – | inactive [at 17.3 µM]
Cn1cc(-c2c[nH]c3ncnc(N4CCOCC4)c23)cn1 | -15.6% | – | –
C[C@@H]1O[C@@H](O[C@@H]2\C=C/C=C\C=C/C=C\C[C@H](C)OC(=O)/C=C\[C@H]3O[C@@H]3C[C@H](O)C[C@]3(O)C[C@@H](O)[C@@H](C(=O)O)[C@H](C2)O3)[C@H](O)[C@H](N)[C@@H]1O | 5.74% | – | –
Cc1nc(-c2cccnc2)sc1C(=O)Nc1ccccc1-c1cn2c(CN3CCOCC3)csc2n1 | – | inactive | –
O=C(COCC(=O)N1CCN(C(c2ccccc2)c2ccccc2)CC1)Nc1ccc(Cl)cc1C(=O)O | – | inactive | –
CCC(CC)CC1(C(=O)Nc2ccccc2SC(=O)C(C)C)CCCCC1 | – | inactive | –
CC(C)c1ccc2c(c1)CCC1[C@](C)(C(=O)O)CCC[C@]21C (stereo not given in full) | -18.1% | – | –
Cc1c(Cc2ccc3ccccc3n2)c2cc(F)ccc2n1CC(=O)O | – | – | inactive
CC(C)N(CCCNC(=O)Nc1ccc(C(C)(C)C)cc1)C[C@H]1O[C@@H](n2ccc3c(N)ncnc32)[C@H](O)[C@@H]1O | -17.8% | – | –
CC(=O)NC(Cc1c[nH]c2ccccc(=O)c12)C(=O)O (stereo not given) | 2.2% | – | –
CNc1nc(C)nc(N[C@H]2CCC[C@@H](C(=O)NCc3ccc(C#N)cc3C(F)(F)F)C2)n1 | -9.45% | – | –
Cc1cccc(-c2nn3c(c2-c2ccnc4ccc(C(N)=O)cc24)CCC3)n1 | – | inactive | –
O=C(O)CC1CCC(c2ccc(-c3ccc(Nc4ccc(C(F)(F)F)nc4)cn3)cc2)CC1 (stereo not given) | 9.38% | – | –
N#Cc1ccc(C2CCCc3cncn32)cc1 (stereo not given) | – | – | inactive [at 17.3 µM]
C=C1C[C@@]2(O)O[C@@]3(C[C@H]2C(C)C)[C@@H](C)CC[C@@H]13 | – | – | inactive
COc1cccc2c1c(O)c(C(=O)N(C)c1ccc(C(F)(F)F)cc1)c(=O)n2C | – | inactive | –
COc1ccc(CC(NC(C)=O)C(=O)O)cc1 (stereo not given) | – | – | inactive
CCc1cccc2c3c([nH]c12)[C@@](CC)(CC(=O)O)OCC3 | 7.2% | – | –
